Results filed as inconclusive are left out. Calls of active or inactive are those of the source. The call rests on the fitted dose curve; in most records, active means well fitted curve in the direction sought with a large enough effect; inconclusive means small, poorly fitted or top-dose-only effect, or another doubt; inactive means no such curve, though single readings can be large; an effect the other way counts as inactive or inconclusive.
What was measured:
[1] = target: Cellular tumor antigen p53 (Homo sapiens) (UniProt P04637); test: Primary qHTS for small molecule compounds that upregulate eGFP-tagged delta133p53alpha (in N-terminal) cells. (AID 2060322); conditions: NCI-H358 eGFP-delta133p53alpha fluorescence, 24 h; activation: stronger effect = higher value;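 further: 0% = DMSO vehicle and 100% = reference activator; nearly all actives have a fitted effect of over 75% in size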
Method in brief: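 NCI-H358 cells pre-induced 24 h with 10 ng/ml doxycycline to express N-terminal eGFP-delta133p53alpha, then dosed 24 h at 37C without doxycycline; fixed, Hoechst-stained, GFP intensity by laser scanning cytometry, normalized to DMSO (0%) and 57.5 uM 5-azacytidine (100%).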

[2] = target: Aldehyde dehydrogenase, mitochondrial (Homo sapiens) (UniProt P05091); test: qHTS for Inhibitors of the Aldehyde Dehydrogenase Family (ALDH2) Primary screen (AID 2061308); conditions: ALDH2 enzyme inhibition qHTS, 1536-well; series mostly up to 56 µM;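 further: plate controls were vehicle for no effect and reference inhibitor for full effect; nearly all actives have a fitted effect of over 55% in size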
[3] = target: Retinaldehyde dehydrogenase 3 (Homo sapiens) (UniProt P47895); test: qHTS for Inhibitors of the Aldehyde Dehydrogenase Family (ALDH1A3) Primary screen (AID 2061315); conditions: ALDH inhibition qHTS; series mostly up to 56 µM;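 further: plate controls were DMSO vehicle for no effect and reference inhibitor for full effect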

Sequence of Cellular tumor antigen p53 (Homo sapiens) (P04637 whole entry, looked up): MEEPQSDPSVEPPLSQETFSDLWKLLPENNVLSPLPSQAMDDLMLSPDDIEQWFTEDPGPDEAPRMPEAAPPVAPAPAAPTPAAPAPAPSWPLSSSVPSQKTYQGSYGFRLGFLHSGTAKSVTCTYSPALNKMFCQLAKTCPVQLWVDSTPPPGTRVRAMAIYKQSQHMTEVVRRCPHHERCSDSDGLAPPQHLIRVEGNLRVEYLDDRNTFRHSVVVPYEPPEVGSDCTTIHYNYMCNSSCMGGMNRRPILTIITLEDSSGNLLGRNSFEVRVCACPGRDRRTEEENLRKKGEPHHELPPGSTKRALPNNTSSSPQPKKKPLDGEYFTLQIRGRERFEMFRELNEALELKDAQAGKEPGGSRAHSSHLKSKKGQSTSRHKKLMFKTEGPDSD

CC1(C)CC[C@]2(C(=O)O[C@@H]3O[C@H](CO)[C@@H](O)[C@H](O)[C@H]3O)CC[C@]3(C)C(=CCC4[C@@]5(C)CC[C@H](O[C@@H]6O[C@H](C(=O)O)[C@@H](O)[C@H](O)[C@H]6O)[C@@](C)(CO)C5CC[C@]43C)C2C1 (stereo partly specified)
inactive: activation [1] -1.53% | Potency [2] | Potency [3]

CC1(C)CCC2(C(=O)OC3OC(COC4OC(CO)C(O)C(O)C4O)C(O)C(O)C3O)CCC3(C)C(=CCC4C5(C)CCC(O)C(C)(C(=O)O)C5CCC43C)C2C1O (stereo unspecified)
inactive: activation [1] 5.34% | Potency [2] | Potency [3]

Cc1ncc([N+](=O)[O-])n1CC(O)CN1CCOCC1 (stereo unspecified)
inactive: activation [1] -11% | Potency [2] | Potency [3]

CC1=C(C(=O)O)/C(=C\CO[C@@H]2O[C@H](CO)[C@@H](O)[C@H](O)[C@H]2O)C(OC(=O)/C=C\c2ccc(O)cc2)C1 (stereo partly specified)
inactive: activation [1] 8.93% | Potency [2] | Potency [3]

CC(=O)N[C@H]1[C@H](O[C@H]2CC[C@@]3(C)C(CC[C@]4(C)C3CC=C3C5CC(C)(C)CC[C@]5(C(=O)O)C(O)C[C@]34C)C2(C)C)O[C@H](CO[C@@H]2O[C@H](C)[C@H](O)[C@H](O)[C@H]2O[C@@H]2OC[C@@H](O)[C@H](O)[C@H]2O)[C@@H](O)[C@@H]1O (stereo partly specified)
inactive: activation [1] 13.4% | Potency [2] | Potency [3]

COc1cc(/C=C/C(=O)O[C@@H]2C[C@](O)(C(=O)O)C[C@@H](O)[C@H]2O)ccc1O
inactive: activation [1] 3.57% | Potency [2] | Potency [3]

CCOc1ccc(-c2nn3ncccc3c2-c2ccc(S(C)(=O)=O)cc2)cc1
inactive: activation [1] -4.46% | Potency [2] | Potency [3]
